From the supplement of paper PMC13380429

What was measured:
[1] = test system: Vero E6 infected with SARS-CoV-2; assay: morphology score (similarity to uninfected cells); higher = more like uninfected cells; conditions: 24 h
[2] = test system: Vero E6 infected with SARS-CoV-2; assay: SARS-CoV-2 infection rate relative to infected DMSO; higher = more infection, active = 60 or less; conditions: 24 h

| Compound | morphology score [1] | SARS-CoV-2 infection rate [2] |
| --- | --- | --- |
| O=C(CCCl)NCCc1ccccc1 [fenaclon] (10 µM) | 0.0663 | 102% (inactive) |
| C[C@H](NC(=O)c1sccc1OCc1ccc(Cl)cc1)c1ccccc1 (10 µM) | 0.0842 | 94.5% (inactive) |
| COc1c2occc2c(OC)c2c(=O)cc(C)oc12 [khellin] (10 µM) | -0.102 | 109% (inactive) |
| CN(C)[C@@H]1C(O)=C(C(N)=O)C(=O)[C@@]2(O)C(O)=C3C(=O)c4c(O)ccc(Cl)c4[C@@](C)(O)[C@H]3C[C@@H]12 (10 µM) | 0.129 | 102% (inactive) |
| O=c1[nH]c(=O)n([C@H]2C[C@H](O)[C@@H](CO)O2)cc1C(F)(F)F [trifluridine] (0.833333 µM) | 0.175 | 101% (inactive) |
| CC1(C)CCC(C)(C)c2c1cc(C(=O)Nc1cc(F)c(C(=O)O)c(F)c1)c(O)c2Cl (10 µM) | -0.137 | 110% (inactive) |
| Cc1cnc(Nc2ccc(OCCN3CCCC3)cc2)nc1Nc1cccc(S(=O)(=O)NC(C)(C)C)c1 [fedratinib] (0.833333 µM) | -0.054 | 99.5% (inactive) |
| COc1ccc(Oc2c(Cl)cnn(C3c4ccccc4-c4ccccc43)c2=O)cc1 (10 µM) | 0.0752 | 102% (inactive) |
| COc1nccc(-c2c(-c3ccc(F)cc3)ncn2C2CCNCC2)n1 (10 µM) | -0.0202 | 98.5% (inactive) |
| O=C(Nc1ccc(Cl)nc1)c1ccc(Cl)cc1 (10 µM) | 0.18 | 99.5% (inactive) |
| COc1cc(C(=O)N2CCOCC2)cc(OC)c1OC [trimetozine] (10 µM) | -0.0638 | 113% (inactive) |
| CC(C)NCC(O)c1ccc([N+](=O)[O-])cc1 (stereo unspecified) [nifenalol] (10 µM) | -0.141 | 118% (inactive) |
| CC(O)CC(=O)O (stereo not drawn) [beta-hydroxybutyrate] (10 µM) | -0.0603 | 116% (inactive) |
| CC1(C)CC[C@]2(C(=O)O)CC[C@]3(C)C(=CC[C@@H]4[C@@]5(C)CC[C@H](O)C(C)(C)[C@@H]5CC[C@]43C)[C@@H]2C1 [oleanolic-acid] (10 µM) | 0.0528 | 110% (inactive) |
| CC(C)(C)OC(=O)c1ncn2c1[C@@H]1CCCN1C(=O)c1c(Br)cccc1-2 [bretazenil] (10 µM) | 0.108 | 101% (inactive) |
| CCN(CC)C(=O)N1CCN(C)CC1 [diethylcarbamazine] (10 µM) | 0.035 | 104% (inactive) |
| NCCc1c[nH]cn1 [histamine] (10 µM) | -0.112 | 114% (inactive) |
| CCCCn1c(=O)c2[nH]c(C34CC5CC(CC3C5)C4)nc2n(CCCO)c1=O (10 µM) | -0.0475 | 100% (inactive) |
| CO[C@@H](C(=O)N1Cc2[nH]nc(NC(=O)c3ccc(N4CCN(C)CC4)cc3)c2C1)c1ccccc1 [danusertib] (10 µM) | 0.109 | 115% (inactive) |
| Oc1ccc(C2(c3ccccc3F)CCC(F)(F)CC2)cc1 (10 µM) | 0.0902 | 93% (inactive) |
| C=CCNc1c(O)cc2c(O)c1C[C@@H](C)C[C@H](OC)[C@H](O)[C@@H](C)/C=C(\C)[C@H](OC(N)=O)[C@@H](OC)/C=C\C=C(/C)C(=O)N2 [retaspimycin] (10 µM) | -0.0349 | 108% (inactive) |
| Cc1cccn2c(=O)c(-c3nnn[nH]3)cnc12 [pemirolast] (10 µM) | 0.106 | 94.5% (inactive) |

| Compound | morphology score [1] | SARS-CoV-2 infection rate [2] |
| --- | --- | --- |
| Cc1c(-c2ccnn2C)cc(C(=O)NCc2ccc(S(C)(=O)=O)cn2)c(=O)n1-c1cccc(C(F)(F)F)c1 (10 µM) | 0.101 | 106% (inactive) |
| Cc1ccc2c(=O)c3cccc(CC(=O)O)c3oc2c1C (10 µM) | -0.0879 | 114% (inactive) |
| C[C@](N)(Cc1ccc(O)c(O)c1)C(=O)O [methyldopa] (10 µM) | -0.111 | 97.5% (inactive) |
| CC(C)(CO)[C@@H](O)C(=O)NCCC(=O)O [pantothenic-acid] (10 µM) | 0.0324 | 110% (inactive) |
| O=C1NC(=O)c2cc(Nc3ccccc3)c(Nc3ccccc3)cc21 (10 µM) | 0.39 | 72% (inactive) |
| CC(=O)NCCc1c(Cc2ccccc2)[nH]c2ccccc12 [luzindole] (10 µM) | 0.0073 | 99% (inactive) |
| CC(C)c1ccccc1S(=O)(=O)c1cc(N)c2ncccc2c1[N+](=O)[O-] (10 µM) | 0.225 | 95.5% (inactive) |
| C/C(=C\c1csc(C)n1)[C@@H]1C[C@@H]2O[C@]2(C)CCC[C@H](C)[C@H](O)[C@@H](C)C(=O)C(C)(C)[C@@H](O)CC(=O)O1 [epothilone-B] (0.833333 µM) | 0.00236 | 115% (inactive) |
| Cc1cc(Nc2ccc(NC(=O)c3ccc(Nc4ccnc5ccccc45)cc3)cc2)nc(N)n1 (0.833333 µM) | -0.0128 | 104% (inactive) |
| CO[C@H]1C[C@H](O[C@H]2[C@H](C)O[C@@H](O[C@@H]3/C(C)=C/C[C@@H]4C[C@@H](C[C@]5(C=C[C@H](C)[C@@H](C6CCCCC6)O5)O4)OC(=O)[C@@H]4C=C(C)[C@@H](O)[C@H]5OC/C(=C\C=C\[C@@H]3C)[C@]54O)C[C@@H]2OC)O[C@@H](C)[C@@H]1O [doramectin] (0.833333 µM) | 0.0705 | 104% (inactive) |
| Cc1c(C2CCN(CCc3ccccc3)CC2)noc1-c1ccc(Cl)cc1 (10 µM) | 0.195 | 84% (inactive) |
| O=C(O)c1ccccc1O [salicylic-acid] (10 µM) | 0.0239 | 107% (inactive) |
| CCCOc1ccc(Br)cc1-c1cc(-c2ccc(Cl)cc2)[nH]c1-c1ccncc1 (10 µM) | 0.113 | 100% (inactive) |
| Oc1cccc(Nc2ncc(F)c(Nc3cccc(O)c3)n2)c1 (0.833333 µM) | 0.183 | 100% (inactive) |
| CNC(=O)c1cccc(-c2ccc3c(N4CCOC[C@@H]4C)nc(N4CCOC[C@@H]4C)nc3n2)c1 (10 µM) | -0.219 | 108% (inactive) |
| COc1ccncc1C(=O)NC(=O)Nc1ccc(-c2ccccc2)c(C(F)(F)F)c1 [S1P1-agonist-III] (10 µM) | -0.0188 | 100% (inactive) |
| CCN1CCN(C(=O)N[C@@H](C(=O)N[C@@H]2C(=O)N3C(C(=O)O)=C(CSc4nnnn4C)CS[C@H]23)c2ccc(O)cc2)C(=O)C1=O [cefoperazone] (10 µM) | 0.206 | 104% (inactive) |
| Cc1cccc(Nc2cc(Cl)nc(SCC(=O)O)n2)c1C [pirinixic-acid] (10 µM) | 0.0216 | 108% (inactive) |
| CN(C)CCC=C1c2ccccc2C=Cc2ccccc21 [cyclobenzaprine] (10 µM) | 0.228 | 78% (inactive) |
| CC(C)Oc1ccc(-c2nc(-c3cccc4c3CC[C@@H]4NCCO)no2)cc1C#N [ozanimod] (0.833333 µM) | 0.262 | 101% (inactive) |
| O=[N+]([O-])c1cc2nc(O)c(O)nc2cc1[N+](=O)[O-] (10 µM) | 0.165 | 100% (inactive) |
